Experimental data taken from PubChem BioAssay (Tox21).
Results filed as inconclusive are left out. Calls of active or inactive are those of the source. Unless noted, calls follow the shape of the dose curve; as a rule, active = well fitted cell-killing curve with a large enough effect in the repeat runs; inconclusive = weak or mixed curves, or effect the other way; inactive = no such curve, though single readings can be large or run the other way.

Test: qHTS assay to identify small molecule antagonists of the vitamin D receptor (VDR) signaling pathway - cell viability counter screen (AID 743225); also: nearly all actives have a fitted effect of over 50% in size
Conditions: VDR-bla HEK293T viability, CellTiter-Glo luminescence, 16 h; series mostly up to 61 µM
Method in brief: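 Cytotoxicity counter screen read by CellTiter-Glo luminescence (30 min, room temperature) in the same wells as the VDR-bla antagonist readout. HEK 293T VDR-UAS-bla cells had 16 h at 37C with compound and 3 nM (final) 1-alpha,25-dihydroxyvitamin D3, then 2 h with FRET substrate.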

Row | Structure (SMILES) | outcome
1 | C#CC(C)N(C)C(=O)Nc1ccc(Cl)cc1 (stereo not given) | inactive
2 | CC(=O)c1ccc2c(c1)Cc1ccccc1-2 | inactive
3 | CCN1CCc2nc(N)oc2CC1 | inactive
4 | COc1nccnc1NS(=O)(=O)c1ccc(N)cc1 | inactive
5 | BrCCCCCBr | inactive
6 | CCC(C=O)CC | inactive
7 | CCOC(=O)CC(=O)c1ccccc1 | inactive
8 | O=C(O)c1ccc(Cl)cc1Cl | inactive
9 | CN(C)c1ccc(C=O)cc1 | inactive
10 | CCOc1cc(NC(C)=O)ccc1C(=O)OC | inactive
11 | CC(=C(CCOC(=O)C(C)C)SSC(CCOC(=O)C(C)C)=C(C)N(C=O)Cc1cnc(C)nc1N)N(C=O)Cc1cnc(C)nc1N | inactive
12 | C[C@@H](Oc1ccc(CNC(=O)c2cccnc2Oc2ccc3c(c2)OCO3)c(F)c1)C(=O)O | inactive
13 | O=C(NCCN1CCOCC1)c1ccc(Cl)cc1 | inactive
14 | N[C@@H](COP(=O)(O)O)C(=O)O | inactive
15 | CCCCCCCC/C=C\CCCCCCCC(=O)OCCCC | inactive
16 | Cc1ccsc1/C=C/C1=NCCCN1C | inactive
17 | CNC(=O)[C@H]1O[C@@H](n2cnc3c(NCc4cc(Cl)ccc4OCc4cc(C)no4)ncnc32)[C@H](O)[C@@H]1N | inactive
18 | O=C(O)CCSSCCC(=O)O | inactive
19 | COc1ccc(-c2cc(=O)c3c(O)cc(O[C@@H]4O[C@H](CO[C@@H]5O[C@@H](C)[C@H](O)[C@@H](O)[C@H]5O)[C@@H](O)[C@H](O)[C@H]4O)cc3o2)cc1O | inactive
20 | O=C(CS(=O)Cc1ccco1)NC/C=C\COc1cc(CN2CCCCC2)ccn1 (stereo not given) | inactive
21 | COc1cc(N)ccc1C | inactive
22 | COc1ccc(S(=O)(=O)N2c3ccc(Cl)cc3[C@@](O)(c3ccccc3Cl)[C@H]2C(=O)N2CCC[C@@H]2C(N)=O)cc1OC | inactive
23 | Cc1nc2n(c(=O)c1CCN1CCC(c3noc4cc(F)ccc34)CC1)CCC[C@H]2O | inactive
24 | CC(CN)CC(C)(C)CCN (stereo not given) | inactive
25 | COC(=O)c1ccccc1C(=O)c1ccc(OCCN2CCCCC2)cc1 | inactive
26 | Nc1nnc(-c2cccc(Cl)c2Cl)c(N)n1 | inactive
27 | O=C1c2ccccc2C(=O)C1c1ccccc1 | inactive
28 | CCCCOC(=O)c1ccccc1 | inactive

Test: qHTS assay to identify small molecule agonists of the NFkB signaling pathway (AID 1159509; active = well fitted curve in the direction sought with a large enough effect in the signal ratio in the repeat runs, not every such curve was filed as active; the % refers to the signal ratio)
Conditions: NFkB-bla ME-180 cells, beta-lactamase FRET ratio, 5 h; series mostly up to 61 µM
Method in brief: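 Readout: FRET fluorescence, 405 nm excitation, 460/530 nm emission; beta-lactamase expression disrupts FRET. Cells: ME-180 stably carrying NF-kB-driven bla reporter. Compound exposure 5 hr, 37 C, 5% CO2.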

Row | Structure (SMILES) | outcome
29 | C#CC(C)N(C)C(=O)Nc1ccc(Cl)cc1 (stereo not given) | inactive
30 | CC(C)(C)OC(=O)c1ccc(O)cc1 | inactive
31 | CCN(C)C(=O)Oc1cccc([C@H](C)N(C)C)c1 | inactive
32 | CC(=O)c1ccc2c(c1)Cc1ccccc1-2 | inactive
33 | CCN1CCc2nc(N)oc2CC1 | inactive
34 | COc1nccnc1NS(=O)(=O)c1ccc(N)cc1 | inactive
35 | BrCCCCCBr | inactive
36 | c1ccc2c(c1)ccc1c3ccccc3ccc21 | inactive
37 | CCC(C=O)CC | inactive
38 | CN(CCOc1ccc(NS(C)(=O)=O)cc1)CCc1ccc(NS(C)(=O)=O)cc1 | inactive
39 | O=C1c2ccccc2C(=O)N1CCl | inactive
40 | CN(C)CCOCCO | inactive
41 | CCOC(=O)CC(=O)c1ccccc1 | inactive
42 | O=C(O)c1ccc(Cl)cc1Cl | inactive
43 | CN(C)c1ccc(C=O)cc1 | inactive
44 | CCOc1cc(NC(C)=O)ccc1C(=O)OC | inactive
45 | CC(=C(CCOC(=O)C(C)C)SSC(CCOC(=O)C(C)C)=C(C)N(C=O)Cc1cnc(C)nc1N)N(C=O)Cc1cnc(C)nc1N | inactive
46 | C[C@@H](Oc1ccc(CNC(=O)c2cccnc2Oc2ccc3c(c2)OCO3)c(F)c1)C(=O)O | inactive
47 | O=C(NCCN1CCOCC1)c1ccc(Cl)cc1 | inactive

Row | Structure (SMILES) | outcome
48 | N[C@@H](COP(=O)(O)O)C(=O)O | inactive
49 | COCCOCCOCCOCCO | inactive
50 | CCCCCCCC/C=C\CCCCCCCC(=O)OCCCC | inactive
51 | Cc1ccsc1/C=C/C1=NCCCN1C | inactive
52 | CNC(=O)[C@H]1O[C@@H](n2cnc3c(NCc4cc(Cl)ccc4OCc4cc(C)no4)ncnc32)[C@H](O)[C@@H]1N | inactive
53 | O=C(O)CCSSCCC(=O)O | inactive
54 | COc1ccc(-c2cc(=O)c3c(O)cc(O[C@@H]4O[C@H](CO[C@@H]5O[C@@H](C)[C@H](O)[C@@H](O)[C@H]5O)[C@@H](O)[C@H](O)[C@H]4O)cc3o2)cc1O | inactive
55 | NNc1nnc(NN)c2ccccc12 | inactive
56 | O=C(CS(=O)Cc1ccco1)NC/C=C\COc1cc(CN2CCCCC2)ccn1 (stereo not given) | inactive
57 | COc1cc(N)ccc1C | inactive
58 | COc1ccc(S(=O)(=O)N2c3ccc(Cl)cc3[C@@](O)(c3ccccc3Cl)[C@H]2C(=O)N2CCC[C@@H]2C(N)=O)cc1OC | inactive
59 | Cc1ccc2c(c1)OCC(=O)CO2 | inactive
60 | Cc1nc2n(c(=O)c1CCN1CCC(c3noc4cc(F)ccc34)CC1)CCC[C@H]2O | inactive
61 | CC(CN)CC(C)(C)CCN (stereo not given) | inactive
62 | COC(=O)c1ccccc1C(=O)c1ccc(OCCN2CCCCC2)cc1 | inactive
63 | Nc1nnc(-c2cccc(Cl)c2Cl)c(N)n1 | inactive
64 | O=C1c2ccccc2C(=O)C1c1ccccc1 | inactive
65 | CCCCOC(=O)c1ccccc1 | inactive
